# According to PubChem BioAssay:
# For some assays here: Potency and affinity values are given separately. The source made the active and inactive calls.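 The calls were made as follows, unless noted: active = primary screen activator hit with a dose response curve and TRPC4 channel activation at any tested dose; inactive = no activation, no dose response, or not a primary hit.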
# Columns and labels:
# [1] = tested on: TRPC4 beta (transient receptor potential cation channel C4), mouse; experiment: activators of mouse TRPC4 channel, confirmation, cell-based, Fluo4 calcium, HEK293 TRPC4beta/mu-opioid, duplicates, 10 µM (AID 2426;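 active = fluorescence ratio normalized to control raised more than 50% in primary screen plus both repeat runs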); conditions: Fluo4 calcium fluorescence, at 10 µM; active compounds read high
# [2] = tested on: transient receptor potential cation channel C4 beta (TRPC4), mouse; experiment: activators of mouse TRPC4 channel, confirmation, cell-based, second round, Fluo4, HEK293 TRPC4beta/mu-opioid, 1 µM (AID 2461;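 active = primary screen active and over 50% activation in each of two duplicate runs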); conditions: Fluo4 calcium fluorescence, at 1 µM; active compounds read high
# [3] = tested on: TRPC4 (transient receptor potential cation channel C4 beta), mouse; experiment: positive allosteric modulators of mouse TRPC4, confirmation, cell-based, second round, Fluo-4, HEK293 TRPC4beta/mu-opioid, 1 µM (AID 2554;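 active = primary screen hit whose fluorescence ratio, in both repeats, exceeds the weak agonist control mean by 3 SD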); conditions: DAMGO EC20, Fluo-4 calcium flux, at 1 µM; active compounds read high
# [4] = tested on: TRPC4 beta (transient receptor potential cation channel C4), mouse; experiment: positive allosteric modulators of mouse TRPC4, confirmation, cell-based, Fluo-4, HEK293 TRPC4beta/mu-opioid (AID 2555;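 active = primary screen hit whose calcium fluorescence ratio, in both repeats, exceeds the weak agonist control mean by 3 SD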); conditions: DAMGO EC20, Fluo-4 calcium flux, at 10 µM; active compounds read high
# [5] = biological target: Short transient receptor potential channel 4 (Mus musculus) (UniProt Q9QUQ5); experiment: inhibitors of mouse TRPC4 channel, confirmation, cell-based, Fluo4, HEK293 TRPC4beta/mu-opioid (AID 2636;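 active = calcium signal cut by more than 3 SD below the full-agonist control yet still positive, in both repeats and the earlier primary screen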); conditions: DAMGO, Fluo4 calcium flux, at 10 µM; active compounds read high
# [6] = biological target: Short transient receptor potential channel 4 (Mus musculus) (UniProt Q9QUQ5); experiment: inhibitors of mouse TRPC4 channel, confirmation, cell-based, second round, Fluo4, HEK293 TRPC4beta/mu-opioid, 1 µM (AID 2637;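 active = calcium signal ratio cut to more than 3 SD under the fully stimulated control mean yet still positive, in both repeats and the primary screen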;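 as to inhibition: percent of integrated ratio relative to wells lacking test compound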); conditions: Fluo4 calcium flux, DAMGO, at 1 µM; active compounds read high
# [7] = biological target: Short transient receptor potential channel 4 (Mus musculus) (UniProt Q9QUQ5); experiment: mouse TRPC4 channel activators, dose response, cell-based, HEK293 TRPC4/mu-opioid, Fluo-4 calcium (AID 434937)
# [8] = biological target: Short transient receptor potential channel 4 (Mus musculus) (UniProt Q9QUQ5); experiment: TRPC4 positive allosteric modulators, dose response, cell-based, HEK293 TRPC4/mu-opioid, Fluo-4 calcium, EC20 DAMGO (AID 434941;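 active = earlier screen potentiator hit that boosts the TRPC4 ion channel at some dose, with a dose response; inactive = no potentiation, no dose response, or not a prior hit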;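 also: calcium entry triggered by an EC20 dose of DAMGO at the co-expressed mu-opioid receptor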)
# [9] = biological target: Short transient receptor potential channel 6 (Mus musculus) (UniProt Q61143); experiment: inhibition of mouse TRPC6 channel, confirmation, selectivity assay for TRPC4 inhibitor project, cell-based, HEK293, membrane potential dye, duplicate (AID 434948;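 active = active in primary screen and both duplicates, each dropping signal beyond three positive-control SD with fluorescence still positive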); conditions: HEK293 TRPC6, membrane potential dye fluorescence, at 10 µM, stimulated with maximal-effect acetylcholine; active compounds read high
# [10] = biological target: Short transient receptor potential channel 6 (Mus musculus) (UniProt Q61143); experiment: activation of mouse TRPC6 channel, confirmation, selectivity assay for TRPC4 activator project, cell-based, HEK293, membrane potential dye, duplicate (AID 434950;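 active = membrane potential signal rise above negative control mean plus 3 SD in both duplicates, also active in the earlier TRPC4 screen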); conditions: HEK293 TRPC6, membrane potential fluorescence, at 10 µM; active compounds read high
# [11] = biological target: Short transient receptor potential channel 6 (Mus musculus) (UniProt Q61143); experiment: TRPC6 potentiation by TRPC4 potentiator hits, confirmation, selectivity assay for TRPC4 potentiator project, HEK293 cells, membrane potential dye, duplicate (AID 434952;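 active = compound raising the membrane signal above positive-control mean plus 3 SD in both repeats, and a primary screen hit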); conditions: HEK293 TRPC6, membrane potential dye fluorescence, at 10 µM, maximal acetylcholine added after compound; active compounds read high
# [12] = biological target: Short transient receptor potential channel 4 (Mus musculus) (UniProt Q9QUQ5); experiment: calcium flux activators in TRPC4/5HT1a cells, counter-screen for TRPC4 activator project, cell-based, second counter screen, HEK293 TRPC4/5HT1a, Fluo-4 (AID 434977;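 active = calcium signal rise above buffer-control mean plus 5 SD in both duplicates, and also a hit in the primary screen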); conditions: Fluo-4 calcium flux, at 10 µM; active compounds read high
# [13] = calcium flux inhibitors in TRPC4/5HT1a cells, confirmation, counter-screen for TRPC4 inhibitor project, cell-based, second counter screen, HEK293 TRPC4/5HT1a, Fluo-4 (AID 434978;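 active = primary screen active whose calcium signal fell more than 3 SD beyond the full-serotonin control mean in both duplicate plates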;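 as to outcome: serotonin given first at submaximal then at maximal dose after compound preincubation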); conditions: Fluo-4 calcium flux, at 10 µM, serotonin added to trigger calcium flux; active compounds read high
# [14] = tested on: TRPC4 (mouse), co-expressed with 5HT1a in HEK293; experiment: calcium flux potentiators in TRPC4/5HT1a cells, confirmation, counter-screen for TRPC4 potentiator project, cell-based, second counter screen, HEK293 TRPC4/5HT1a, Fluo-4 (AID 434979;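 active = signal rise over 3 SD above mean of control wells given weak agonist, in both repeats and first screen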); conditions: Fluo-4 calcium flux, at 10 µM, serotonin added at its EC20 dose; active compounds read high
# [15] = calcium flux activation in mu-opioid HEK293 cells, confirmation, counter-screen for TRPC4 activator project, cell-based, HEK293 mu-opioid receptor line (AID 449723;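 active = hit in primary screen, with calcium signal over 5 SD above buffer well mean in both duplicates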;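 also: counter screen cells carry the mu-opioid receptor alone and lack TRPC4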); conditions: Fluo-4 calcium fluorescence, at 10 µM; active compounds read high
# [16] = calcium flux enhancement in mu-opioid HEK293 cells, confirmation, counter-screen for TRPC4 allosteric potentiator project, cell-based, HEK293 mu-opioid receptor line (AID 449724;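 active = calcium signal rise more than 3 SD above the low-dose agonist control mean, in both duplicate plates and the primary screen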); conditions: Fluo-4 calcium flux, at 10 µM, compound added before EC20 DAMGO stimulus; active compounds read high
# [17] = thallium flux activation in parental CHO cells, counter-screen for KCNQ1 potentiator project (AID 493006;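 active = duplicate-averaged activation above buffer control mean plus 5 SD of those controls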;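 as to activation: fluorescence ratio of max minus min over baseline after K+ and Tl+ depolarization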); conditions: parental CHO-K1 cells, FluxOR thallium flux, at 10 µM; active compounds read high
# [18] = biological target: Potassium voltage-gated channel subfamily KQT member 1 (Homo sapiens) (UniProt P51787); experiment: KCNQ1 potassium channel potentiators, confirmation, FluxOR thallium flux, CHO cells, duplicates (AID 493007;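 active = potentiation averaged over duplicate wells exceeding buffer-only control mean by more than 3 SD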;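 as to outcome: cells depolarized by a potassium plus thallium sulfate stimulus after compound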;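 as to potentiation: 0% = buffer-only wells and 100% = R-L3 activator control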); conditions: KCNQ1 cell line, FluxOR thallium flux fluorescence, at 10 µM; active compounds read high, % of reference activator effect, buffer zero
# [19] = biological target: Potassium voltage-gated channel subfamily KQT member 2 (Rattus norvegicus) (UniProt O88943); experiment: rat KCNQ2 channel potentiation, selectivity assay for KCNQ1 potentiator project, KCNQ2-CHO-K1 cells (AID 493009;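 active = mean duplicate potentiation above the buffer control mean plus 5 SD of buffer wells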;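 also: assay conditions were tuned for KCNQ1 rather than KCNQ2 modulators; signal is max minus min fluorescence divided by baseline after thallium stimulus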); conditions: FluxOR thallium flux fluorescence, at 10 µM; active compounds read high, scaled: buffer 0, activator control 100
# [20] = biological target: Short transient receptor potential channel 4 (Mus musculus) (UniProt Q9QUQ5); experiment: mouse TRPC4 channel inhibitors, dose response, cell-based, HEK293 TRPC4/mu-opioid, Fluo-4 calcium (AID 434942;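 active = primary screen inhibitor hit that blocks the TRPC4 channel at some tested dose, yielding a dose curve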)
# Short transient receptor potential channel 6 (Mus musculus), sequence (Q61143 whole entry, looked up): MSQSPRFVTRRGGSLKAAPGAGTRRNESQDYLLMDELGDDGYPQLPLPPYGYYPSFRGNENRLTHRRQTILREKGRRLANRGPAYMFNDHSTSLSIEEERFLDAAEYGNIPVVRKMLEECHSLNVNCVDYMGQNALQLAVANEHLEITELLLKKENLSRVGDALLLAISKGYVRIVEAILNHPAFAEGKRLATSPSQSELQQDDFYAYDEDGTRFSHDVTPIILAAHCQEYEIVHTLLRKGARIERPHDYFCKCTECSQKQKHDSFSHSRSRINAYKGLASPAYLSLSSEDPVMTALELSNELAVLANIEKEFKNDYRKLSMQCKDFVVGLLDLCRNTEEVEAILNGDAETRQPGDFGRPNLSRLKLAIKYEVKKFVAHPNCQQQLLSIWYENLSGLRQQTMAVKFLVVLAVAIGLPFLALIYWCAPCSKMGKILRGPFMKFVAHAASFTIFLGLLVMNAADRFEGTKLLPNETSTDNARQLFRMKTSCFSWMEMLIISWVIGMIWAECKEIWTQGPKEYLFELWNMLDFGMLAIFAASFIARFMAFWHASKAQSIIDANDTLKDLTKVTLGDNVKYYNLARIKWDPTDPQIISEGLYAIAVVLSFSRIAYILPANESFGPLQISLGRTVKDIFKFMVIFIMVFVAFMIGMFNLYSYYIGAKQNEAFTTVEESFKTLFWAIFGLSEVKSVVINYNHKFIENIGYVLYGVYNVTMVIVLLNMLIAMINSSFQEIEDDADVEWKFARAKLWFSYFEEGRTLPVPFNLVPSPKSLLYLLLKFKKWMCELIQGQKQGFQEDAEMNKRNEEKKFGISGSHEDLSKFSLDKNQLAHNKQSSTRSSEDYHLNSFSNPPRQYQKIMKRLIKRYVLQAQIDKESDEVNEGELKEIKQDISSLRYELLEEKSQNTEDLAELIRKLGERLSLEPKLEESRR
# Potassium voltage-gated channel subfamily KQT member 1 (Homo sapiens), sequence (P51787 whole entry, looked up): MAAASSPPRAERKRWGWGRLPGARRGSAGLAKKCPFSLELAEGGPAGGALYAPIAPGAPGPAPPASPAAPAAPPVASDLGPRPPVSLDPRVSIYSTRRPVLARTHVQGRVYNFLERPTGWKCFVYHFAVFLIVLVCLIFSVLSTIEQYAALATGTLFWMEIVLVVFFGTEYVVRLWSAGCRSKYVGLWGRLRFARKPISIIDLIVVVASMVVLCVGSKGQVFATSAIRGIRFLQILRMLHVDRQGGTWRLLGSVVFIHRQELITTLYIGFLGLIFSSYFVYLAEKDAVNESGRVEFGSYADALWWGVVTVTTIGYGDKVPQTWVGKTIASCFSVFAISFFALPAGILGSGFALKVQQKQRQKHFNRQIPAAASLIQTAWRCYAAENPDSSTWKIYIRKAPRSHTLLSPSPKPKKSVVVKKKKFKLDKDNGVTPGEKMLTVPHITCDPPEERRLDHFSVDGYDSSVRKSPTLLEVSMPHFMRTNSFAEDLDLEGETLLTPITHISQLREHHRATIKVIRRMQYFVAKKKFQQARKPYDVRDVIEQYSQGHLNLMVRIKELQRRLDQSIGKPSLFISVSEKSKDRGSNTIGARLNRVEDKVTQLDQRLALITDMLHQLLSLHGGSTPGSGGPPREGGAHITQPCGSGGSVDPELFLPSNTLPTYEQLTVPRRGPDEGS
# Potassium voltage-gated channel subfamily KQT member 2 (Rattus norvegicus), sequence (O88943 whole entry, looked up): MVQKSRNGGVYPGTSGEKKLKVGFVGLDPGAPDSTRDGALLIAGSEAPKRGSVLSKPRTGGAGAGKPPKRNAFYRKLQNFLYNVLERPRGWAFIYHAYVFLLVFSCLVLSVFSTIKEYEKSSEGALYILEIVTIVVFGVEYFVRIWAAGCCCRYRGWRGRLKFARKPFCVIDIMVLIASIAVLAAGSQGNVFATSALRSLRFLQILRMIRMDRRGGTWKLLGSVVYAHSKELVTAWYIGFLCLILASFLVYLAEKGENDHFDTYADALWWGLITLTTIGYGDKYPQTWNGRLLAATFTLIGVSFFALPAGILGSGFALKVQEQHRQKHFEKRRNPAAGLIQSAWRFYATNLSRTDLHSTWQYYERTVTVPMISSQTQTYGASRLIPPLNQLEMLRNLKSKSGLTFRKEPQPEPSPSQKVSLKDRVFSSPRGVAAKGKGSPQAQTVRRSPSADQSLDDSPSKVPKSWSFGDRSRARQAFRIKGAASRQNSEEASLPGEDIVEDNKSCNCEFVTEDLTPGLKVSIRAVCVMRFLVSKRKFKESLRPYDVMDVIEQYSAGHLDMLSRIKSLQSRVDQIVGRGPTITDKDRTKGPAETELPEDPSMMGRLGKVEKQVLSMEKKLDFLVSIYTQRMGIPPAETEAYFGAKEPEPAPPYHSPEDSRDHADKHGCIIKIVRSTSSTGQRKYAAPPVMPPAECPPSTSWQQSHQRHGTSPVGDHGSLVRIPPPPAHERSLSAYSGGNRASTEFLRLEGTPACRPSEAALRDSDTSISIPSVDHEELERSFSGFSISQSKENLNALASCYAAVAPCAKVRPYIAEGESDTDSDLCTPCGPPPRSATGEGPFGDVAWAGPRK
# Short transient receptor potential channel 4 (Mus musculus), sequence (Q9QUQ5 whole entry, looked up): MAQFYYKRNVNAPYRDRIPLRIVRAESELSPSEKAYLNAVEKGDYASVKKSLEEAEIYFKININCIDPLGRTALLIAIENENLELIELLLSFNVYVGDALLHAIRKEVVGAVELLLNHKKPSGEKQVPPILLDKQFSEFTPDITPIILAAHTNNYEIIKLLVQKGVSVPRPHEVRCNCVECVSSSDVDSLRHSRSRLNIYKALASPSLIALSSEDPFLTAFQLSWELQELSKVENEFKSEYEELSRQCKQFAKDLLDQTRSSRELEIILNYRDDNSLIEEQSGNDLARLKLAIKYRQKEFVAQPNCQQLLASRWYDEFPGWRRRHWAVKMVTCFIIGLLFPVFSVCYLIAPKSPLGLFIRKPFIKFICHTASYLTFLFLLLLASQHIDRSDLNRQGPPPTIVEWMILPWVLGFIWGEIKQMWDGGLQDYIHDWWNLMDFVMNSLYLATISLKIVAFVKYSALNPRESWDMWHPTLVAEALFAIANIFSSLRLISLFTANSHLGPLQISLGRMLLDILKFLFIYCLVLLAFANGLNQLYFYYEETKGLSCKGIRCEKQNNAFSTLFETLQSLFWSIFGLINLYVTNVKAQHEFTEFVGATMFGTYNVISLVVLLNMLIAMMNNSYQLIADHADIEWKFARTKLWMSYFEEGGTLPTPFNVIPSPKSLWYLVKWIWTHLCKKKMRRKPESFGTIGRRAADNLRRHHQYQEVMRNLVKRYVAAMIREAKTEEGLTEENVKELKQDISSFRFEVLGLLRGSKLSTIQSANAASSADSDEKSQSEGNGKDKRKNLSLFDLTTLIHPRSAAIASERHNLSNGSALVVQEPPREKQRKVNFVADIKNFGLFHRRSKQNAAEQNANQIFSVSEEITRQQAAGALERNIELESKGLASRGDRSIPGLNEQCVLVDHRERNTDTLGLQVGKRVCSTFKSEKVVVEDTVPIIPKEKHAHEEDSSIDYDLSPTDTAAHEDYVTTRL
smiles,measurement,setting,value
Brc1ccccc1CN1CCN(Cc2c[nH]c3ccccc23)CC1,outcome,[1],inactive
same,outcome,[2],inactive
same,outcome,[3],inactive
same,outcome,[4],inactive
same,inhibition,[5],78% (active)
same,outcome,[6],inactive
same,outcome,[7],inactive
same,outcome,[8],inactive
same,inhibition,[9],55.5% (active)
same,outcome,[10],inactive
same,outcome,[11],inactive
same,outcome,[12],inactive
same,inhibition,[13],41.8% (active)
same,outcome,[14],inactive
same,outcome,[15],inactive
same,outcome,[16],inactive
same,outcome,[17],inactive
same,outcome,[18],inactive
same,outcome,[19],inactive
O=C(Nc1cccc(Cl)c1)c1cnn2cccnc12,outcome,[1],inactive
same,outcome,[2],inactive
same,potentiation,[3],16% (active)
same,potentiation,[4],14% (active)
same,outcome,[5],inactive
same,outcome,[6],inactive
same,outcome,[7],inactive
same,outcome,[20],inactive
same,outcome,[9],inactive
same,outcome,[10],inactive
same,outcome,[11],inactive
same,outcome,[12],inactive
same,outcome,[13],inactive
same,potentiation,[14],43% (active)
same,outcome,[15],inactive
same,outcome,[16],inactive
CCCC1(c2ccccc2)NC(=O)N(CC(=O)c2[nH]c(C)c(C(=O)OCC)c2C)C1=O (configuration not stated),outcome,[1],inactive
same,outcome,[2],inactive
same,outcome,[3],inactive
same,potentiation,[4],18% (active)
same,outcome,[5],inactive
same,outcome,[6],inactive
same,outcome,[7],inactive
same,outcome,[20],inactive
same,outcome,[9],inactive
same,outcome,[10],inactive
same,outcome,[11],inactive
same,outcome,[12],inactive
same,outcome,[13],inactive
same,potentiation,[14],35.6% (active)
same,outcome,[15],inactive
same,outcome,[16],inactive
O=Cc1cc(N=Nc2ccccc2Cl)ccc1O,outcome,[1],inactive
same,outcome,[2],inactive
same,outcome,[3],inactive
same,outcome,[4],inactive
same,inhibition,[5],91% (active)
same,outcome,[6],inactive
same,outcome,[7],inactive
same,outcome,[8],inactive
same,outcome,[9],inactive
same,outcome,[10],inactive
same,outcome,[11],inactive
same,outcome,[12],inactive
same,inhibition,[13],30.2% (active)
same,outcome,[14],inactive
same,outcome,[15],inactive
same,outcome,[16],inactive
same,activation,[17],237% (active)
same,potentiation,[18],81% (active)
same,potentiation,[19],248% (active)
COc1ccc(N/C(C)=C2/C(=O)C(=O)N(CCO)C2c2ccc([N+](=O)[O-])cc2)cc1 (configuration not stated),outcome,[1],inactive
same,outcome,[2],inactive
same,potentiation,[3],189% (active)
same,potentiation,[4],150% (active)
same,outcome,[5],inactive
same,outcome,[6],inactive
same,outcome,[7],inactive
same,outcome,[20],inactive
same,outcome,[9],inactive
same,outcome,[10],inactive
same,outcome,[11],inactive
same,outcome,[12],inactive
same,outcome,[13],inactive
same,potentiation,[14],129% (active)
same,outcome,[15],inactive
same,outcome,[16],inactive
O=C(CCN1CCN(Cc2ccccc2)CC1)Nc1ccc(OCc2ccccc2)cc1,outcome,[1],inactive
same,outcome,[2],inactive
same,outcome,[3],inactive
same,potentiation,[4],12% (active)
same,outcome,[5],inactive
same,outcome,[6],inactive
same,outcome,[7],inactive
same,outcome,[20],inactive
same,outcome,[9],inactive
same,outcome,[10],inactive
same,outcome,[11],inactive
same,outcome,[12],inactive
same,outcome,[13],inactive
same,potentiation,[14],25.1% (active)
same,outcome,[15],inactive
same,outcome,[16],inactive
CCCc1nc2oc3c(NCCN(C)C)ncnc3c2c2c1CCCC2,outcome,[1],inactive
same,outcome,[2],inactive
same,outcome,[3],inactive
same,outcome,[4],inactive
same,inhibition,[5],86% (active)
same,inhibition,[6],37% (active)
same,outcome,[7],inactive
same,outcome,[8],inactive
same,outcome,[9],inactive
same,outcome,[10],inactive
same,outcome,[11],inactive
same,outcome,[12],inactive
same,inhibition,[13],13.5% (active)
same,outcome,[14],inactive
same,outcome,[15],inactive
same,outcome,[16],inactive
same,outcome,[17],inactive
same,outcome,[18],inactive
same,outcome,[19],inactive
CCCCn1c(SCC(=O)N2c3ccccc3Sc3ccccc32)nc2c1c(=O)n(C)c(=O)n2C,outcome,[1],inactive
same,outcome,[2],inactive
same,potentiation,[3],8% (active)
same,potentiation,[4],97% (active)
same,outcome,[5],inactive
same,outcome,[6],inactive
same,outcome,[7],inactive
same,outcome,[20],inactive
same,outcome,[9],inactive
same,outcome,[10],inactive
same,outcome,[11],inactive
same,outcome,[12],inactive
same,outcome,[13],inactive
same,potentiation,[14],93.4% (active)
same,outcome,[15],inactive
same,outcome,[16],inactive
Cc1cc(C)cc(N/C(N)=N/c2nc(C)cc(C)n2)c1,outcome,[1],inactive
same,outcome,[2],inactive
same,outcome,[3],inactive
same,outcome,[4],inactive
same,inhibition,[5],100% (active)
same,outcome,[6],inactive
same,outcome,[7],inactive
same,outcome,[8],inactive
same,outcome,[9],inactive
same,outcome,[10],inactive
same,outcome,[11],inactive
same,outcome,[12],inactive
same,inhibition,[13],30.2% (active)
same,outcome,[14],inactive
same,outcome,[15],inactive
same,outcome,[16],inactive
same,outcome,[17],inactive
same,outcome,[18],inactive
same,outcome,[19],inactive
Cc1ccc(S(=O)(=O)N2CCC(N3CCN(C)CC3)CC2)cc1Cl,outcome,[1],inactive
same,outcome,[2],inactive
same,potentiation,[3],12% (active)
same,potentiation,[4],20% (active)
same,outcome,[5],inactive
same,outcome,[6],inactive
same,outcome,[7],inactive
same,outcome,[20],inactive
same,outcome,[9],inactive
same,outcome,[10],inactive
same,outcome,[11],inactive
same,outcome,[12],inactive
same,outcome,[13],inactive
same,potentiation,[14],34.5% (active)
same,outcome,[15],inactive
same,outcome,[16],inactive
Cc1nc2c3cc(Cl)ccc3n(CCN3CCCCC3)c2s1,outcome,[1],inactive
same,outcome,[2],inactive
same,outcome,[3],inactive
same,outcome,[4],inactive
same,inhibition,[5],72% (active)
same,outcome,[6],inactive
same,outcome,[7],inactive
same,outcome,[8],inactive
same,inhibition,[9],39.5% (active)
same,outcome,[10],inactive
same,outcome,[11],inactive
same,outcome,[12],inactive
same,inhibition,[13],28.7% (active)
same,outcome,[14],inactive
same,outcome,[15],inactive
same,outcome,[16],inactive
same,outcome,[17],inactive
same,outcome,[18],inactive
same,outcome,[19],inactive
CN(C)CC(CCC(CN(C)C)C(O)(c1ccccc1)c1ccccc1)C(O)(c1ccccc1)c1ccccc1 (configuration not stated),outcome,[1],inactive
same,outcome,[2],inactive
same,outcome,[3],inactive
same,outcome,[4],inactive
same,outcome,[5],inactive
same,outcome,[6],inactive
same,outcome,[7],inactive
same,outcome,[8],inactive
same,outcome,[9],inactive
same,outcome,[10],inactive
same,outcome,[11],inactive
same,outcome,[12],inactive
same,outcome,[13],inactive
same,outcome,[14],inactive
same,outcome,[15],inactive
same,outcome,[16],inactive
same,outcome,[17],inactive
same,outcome,[18],inactive
same,outcome,[19],inactive
CC[n+]1c(/C=C/Nc2ccccc2)oc2ccc(OC)cc21,outcome,[1],inactive
same,outcome,[2],inactive
same,outcome,[3],inactive
same,outcome,[4],inactive
same,inhibition,[5],92% (active)
same,outcome,[6],inactive
same,outcome,[7],inactive
same,outcome,[8],inactive
same,inhibition,[9],46.5% (active)
same,outcome,[10],inactive
same,outcome,[11],inactive
same,outcome,[12],inactive
same,inhibition,[13],34% (active)
same,outcome,[14],inactive
same,outcome,[15],inactive
same,outcome,[16],inactive
N#CC1=C(N)C(C#N)(C#N)C(c2cccnc2)C2CC(c3ccccc3)CC=C12 (configuration not stated),outcome,[1],inactive
same,outcome,[2],inactive
same,outcome,[3],inactive
same,potentiation,[4],77% (active)
same,outcome,[5],inactive
same,outcome,[6],inactive
same,outcome,[7],inactive
same,outcome,[20],inactive
same,outcome,[9],inactive
same,outcome,[10],inactive
same,outcome,[11],inactive
same,outcome,[12],inactive
same,outcome,[13],inactive
same,potentiation,[14],9.65% (active)
same,outcome,[15],inactive
same,outcome,[16],inactive
